Here are results for 63 compounds from PubChem BioAssay AID1347131 (National Center for Advancing Translational Sciences (NCATS), 2019).

About 2,000 (0.49%) of roughly 410,000 compounds were called active. About 8% were inconclusive and are not listed. The full list was thinned out, with actives kept by preference. A number with no mark means an inactive call. Calls follow the shape of the full dose curve; tested in HEK293 reporter line.
Potency is read from the fitted curve at half-maximal effect.

This assay in a line: qHTS Assay for Foot and Mouth Disease Virus Antivirals: Primary Screen against the MLPCN compound library. Also: nearly all actives have a fitted effect of over 55% in size. Conditions: FMDV antiviral cell-based qHTS; series mostly up to 57.9 µM; activity, negative = inhibition: at the top concentration. A general note: In qHTS, concentration-response curves come from the screen itself.
For the compound `CCC(C)NC(=O)c1cc(-c2ccccc2O)on1` (stereo not drawn), the “activity, negative = inhibition” value is 106%.
On the same count and under the same terms, in the case of `CCCOc1ccc(C(=O)Nc2ccc3oc(-c4cccc(Cl)c4Cl)nc3c2)cc1` it was -34.3%.
Turning to `Cc1ccc2nc(-c3ccc(NC(=O)CCS(=O)(=O)c4ccccc4)cc3)sc2c1`, the Potency is 10 µM (active).
Regarding `COC1=CC(=O)c2ccccc2C1=O`, the “activity, negative = inhibition” value is -46.7%.
Still for that read-out and setting: as for `Cc1cc(OCCCCN2C(=O)NC(C)(C)C2=O)cc(C)c1Cl`, the figure is -34.5%; as for `O=C(c1ccco1)N1CCN(c2c([N+](=O)[O-])nn(-c3cccc(Cl)c3)[n+]2[O-])CC1`, -33.5%; as for `COc1ccc(N2CCN(C(=O)CN3CCSc4ccccc43)CC2)cc1`, -32.5%.
The same measure, in the same setting: in the case of `COc1ccccc1C(=O)Nc1ccc(C(=O)c2ccccc2)cc1` it was -36.3%.
For the compound `COc1ccc2c(c1)C1(C)CC(C)(C)N2C(=O)N1c1ccccc1` (stereo not drawn), the “activity, negative = inhibition” value was -39.4%.
On the same count and under the same terms, as for `CCN(CC)CCNC(=O)c1nn(-c2ccc(Cl)cc2)c2c1CCc1cc(OC)ccc1-2`, the figure is -32.1%.
Same read-out and setting: as for `COc1ccc([N+](=O)[O-])cc1NC(=O)C(C)OC(=O)C1CCCC1` (stereo not drawn), the figure is -48.6%.
For `CCn1c(SCC(=O)Nc2cccc(NC(C)=O)c2)nc2c([nH]c3ccccc32)c1=O`, the “activity, negative = inhibition” value is -30.1%.
Same read-out and setting: as for `CC1(C)NC(=O)N(CCCCOc2ccc3c(c2)CCC3)C1=O`, the figure is -30.3%.
Same read-out and setting: as for `Cc1onc(-c2ccccc2)c1C(=O)n1nnc2ccccc21`, the figure is -36.4%; as for `CCSc1ncc(Cl)c(C(=O)N(Cc2ccccc2Cl)C2CCS(=O)(=O)C2)n1` (stereo not drawn), -33.9%; as for `CCn1c(N2CCC(C)CC2)nc2c1c(=O)n(C)c(=O)n2C`, -41.6%.
Same read-out and setting: as for `O=C(CSc1nnc2c(Cl)cc(Cl)cn12)N1CCOCC1`, the figure is -14.8%.
For `CCOc1ccc(/C=C2\CCc3ccccc3C2=O)cc1`, the Potency is 20 µM (active).
`CC1CC(=O)N(c2ccc(NCCc3ccc(O)cc3)c([N+](=O)[O-])c2)C1=O` (stereo not drawn): the Potency is 25.1 µM (active).
Consider `O=C(Cc1ccccc1)NCC(=O)OCc1ccccc1F`, for which the “activity, negative = inhibition” value was -16.4%.
Same read-out and setting: in the case of `CC(=O)Nc1ccc(S(=O)(=O)c2ccc([N+](=O)[O-])cc2)cc1` it was -32.5%; in that of `COc1ccccc1N1CCN(C(=O)c2ccccc2Oc2ccccc2)CC1`, -42.1%; in that of `Cc1ncsc1CCC(=O)N1CCCC(c2nc(-c3ccncc3)ncc2-c2ccccc2)C1` (stereo not drawn), -30.6%.
On the same count and under the same terms, in the case of `COc1cc(OC)cc(C(=O)Nc2nnc(SCC(=O)NCc3ccco3)s2)c1` it was -86.1%.
Consider `Cc1cccnc1Nc1nc(-c2ccccn2)cs1`, for which the Potency is 11.2 µM (active).
On to `N#Cc1c(/N=C/c2cccs2)sc2c1CCCCC2`, for which the Potency was 25.1 µM (active).
On to `COc1ccccc1NS(=O)(=O)c1cccc(C(=O)N/N=C/c2ccc(N3CCOCC3)cc2)c1`, for which the “activity, negative = inhibition” value was -31.5%.
In the case of `CSc1ccc(/C=C/c2nc3ccccc3n2S(=O)(=O)c2ccc(F)c(C)c2)cc1`, the Potency was 20 µM (active).
Regarding `COc1cccc(/C=N/Nc2ncnc(N)c2[N+](=O)[O-])c1OC`, the Potency was 7.94 µM (active).
For the compound `CCc1cc(=O)[nH]c(SCc2nc(-c3ccc(C(F)(F)F)cc3)no2)n1`, the “activity, negative = inhibition” value was -32.9%.
On to `O=C(Nc1ccccc1Cc1ccccc1)c1ccccc1NS(=O)(=O)c1ccc(Cl)s1`, for which the “activity, negative = inhibition” value was -37.5%.
Take `Cn1c2ccccc2c(=O)c2ccc(C#CC3(O)CCCCC3)cc21`: the Potency was 17.8 µM (active).
For `Cc1cc2sc3ccc(C#CC4(O)CCCCC4)cc3c(=O)c2cc1C`, the “activity, negative = inhibition” value is -99.3%.
The same measure, in the same setting: as for `Cc1ccc(OC(=O)Cn2c(C(F)(F)F)nc3ccccc32)cc1`, the figure is -35.8%.
Regarding `O=c1c2ccccc2sc2ccc(C#CC3(O)CCCCC3)cc12`, the “activity, negative = inhibition” value was -68.8%.
On the same count and under the same terms, in the case of `O=C1Nc2ccc([N+](=O)[O-])cc2OC1CCN1CCN(c2ccccc2)CC1` (stereo not drawn) it was -30%; in that of `COc1ccc(C(=O)c2cn(Cc3ccccc3)c3ccccc3c2=O)cc1OC`, -30.9%.
Same read-out and setting: in the case of `Cc1nn(Cc2ccc(Cl)cc2)c(=O)n1N(C)c1ncc(C(F)(F)F)cc1Cl` it was -32.6%; in that of `CN1CCN(NC(=O)Nc2cc(Cl)cc(Cl)c2)CC1`, -36.1%.
In the case of `Clc1ccc(OCc2cc(-c3ccccc3)no2)c(Cl)c1`, the Potency was 12.6 µM (active).
On the same count and under the same terms, in the case of `Cc1ccc(S(=O)(=O)N(C)CCCC(=O)N2CCN(c3ccccn3)CC2)cc1` it was 22.4 µM (active).
In the case of `CCOc1ccc(-c2nnc(-c3cccs3)o2)cc1`, the Potency is 15.8 µM (active).
For `COc1ccccc1N1CCN(Cc2cc(=O)oc3cc(C)ccc23)CC1`, the “activity, negative = inhibition” value was -37.9%.
`CC1(C(=O)Nc2cccc(Oc3ccccc3)c2)CCN1Cc1cccc2c1OCO2` (stereo not drawn): the “activity, negative = inhibition” value was -31.1%.
For the compound `COc1ccc(C)cc1NC(=O)/C=C/c1ccc(OC)c(S(=O)(=O)N2CCOCC2)c1`, the “activity, negative = inhibition” value was -31.7%.
As for `C=C[C@H](Cc1ccccc1)N(Cc1ccccc1)S(=O)(=O)N(Cc1ccccc1)[C@H](C=C)Cc1ccccc1`, the “activity, negative = inhibition” value is -45.3%.
Consider `CCc1nc(SCC(=O)N2CCN(c3ccccc3)CC2)c2oc3ccccc3c2n1`, for which the Potency was 25.1 µM (active).
As to `Cc1ccc(S(=O)(=O)Nc2nc(C)c(C)s2)cc1`, the “activity, negative = inhibition” value is 101%.
Still for that read-out and setting: in the case of `O=C1/C(=C/c2ccc(O)c([N+](=O)[O-])c2)SC(=S)N1Cc1ccccc1` it was -35%.
For `CN(CC(=O)Nc1ccc(Cl)cc1)CC(=O)Nc1sc2c(c1C(N)=O)CCC2`, the “activity, negative = inhibition” value is -41.6%.
Regarding `COc1ccc(CC(=O)Nc2nc(-c3ccc(OC)c(OC)c3)cs2)cc1OC`, the “activity, negative = inhibition” value is -36.1%.
Same read-out and setting: in the case of `CCc1cccc(C)c1NC(=O)c1cc2ccccc2o1` it was -43%; in that of `CCc1ccccc1NC(=O)Cn1nc(C)c2nn(-c3ccc(Cl)cc3)c(C)c2c1=O`, -30.7%.
For the compound `COc1ccccc1-c1nc(-c2ccccc2)nc(N2CCN(C)CC2)c1C#N`, the “activity, negative = inhibition” value was -30.4%.
The same measure, in the same setting: in the case of `COc1cccc(/C=N/NC(=O)c2nc(-c3ccccc3)cc(-c3ccccc3)n2)c1` it was -37.4%; in that of `COc1ccc(CN2CCN(Cc3ccc(C(F)(F)F)cc3)CC2)c(OC)c1`, -30.9%; in that of `COc1cc(OC)cc(C(=O)N[C@H](C(=O)Nc2nc3ccccc3[nH]2)C(C)C)c1`, -32.3%.
Still for that read-out and setting: as for `Cc1sc2ncnc(NCC(c3ccco3)N3CCCC3)c2c1C` (stereo not drawn), the figure is -34.6%; as for `Cc1ccc(N2C(=O)CC(N3CCN/C3=C3\CC/C(=C\c4ccccc4)C3=O)C2=O)cc1` (stereo not drawn), -34.8%.
On to `O=C1c2ccccc2C(=O)C1c1ccnc2ccccc12`, for which the Potency was 14.1 µM (active).
For the compound `CCOC(=O)c1cc(-c2ccccc2)sc1NC(=O)CCN1C(=O)c2ccccc2C1=O`, the “activity, negative = inhibition” value is -32.5%.
The same measure, in the same setting: in the case of `C=C(C(=O)c1ccccc1)C(c1ccccc1)C(C)C(=O)c1ccccc1` (stereo not drawn) it was -30.2%; in that of `Cc1ccc(-c2nc(CS(=O)CC(=O)N3CCN(c4ccc(F)cc4)CC3)c(C)o2)cc1` (stereo not drawn), -31.4%.
